Abeta yeast res = compounds reversing amyloid beta toxicity in yeast | yeast expressing A-beta42, growth rescue, OD600, 48 h; response scale: 0% DMSO, 100% iron-clioquinol control | Potency, µM (doses to about 46.1 µM), usual class: activators | 410,000 compounds, 0.063% hits; note: nearly all actives have a fitted effect of over 55% in size
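Growth rescue measured by 600 nm absorbance after 48 h yeast culture at 30 C with compound. Values normalized between DMSO and an equimolar ferric chloride plus clioquinol control.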
TDP43 rescue = TDP-43 toxicity inhibition in yeast; TDP-43 expressing yeast growth rescue, BacTiter-Glo, 24 h; Potency, µM (series often up to 46.1 µM), actives largely listed as activators; 410,000 compounds, 1.8% hits; AID 652104; note: nearly all actives have a fitted effect of over 50% in size
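In this qHTS, compounds that restore growth of yeast expressing TDP-43 appear as activators. Cells (OD600=0.02, galactose medium, raffinose-pregrown) are incubated with compound 24 hr at 30 deg C and growth is quantified by BacTiter-Glo.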
FUS suppressor = FUS proteinopathy suppression in yeast. Potency, µM (doses to about 76.6 µM), most hits filed as activators. S. cerevisiae FUS-expressing, growth rescue, OD600, 24 h. 390,000 compounds, 0.24% hits; note: nearly all actives have a fitted effect of over 55% in size
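Quantitative HTS measuring growth restoration of FUS-toxic yeast. Galactose-induced cells (OD 0.005) were exposed 24hr at 30C to compounds at several concentrations, then absorbance at 600 nm was recorded.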
aSyn yeast inh = rescues yeast growth from alpha-synuclein toxicity | AID 652106 | 370,000 compounds, 0.14% hits | Potency, µM (series often up to 46.1 µM), usual class: activators | Yeast expressing alpha-synuclein, growth rescue, BacTiter-Glo, 24 h; note: nearly all actives have a fitted effect of over 65% in size
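Galactose-induced alpha-syn yeast (OD600=0.02, raffinose-pregrown) + pinned cpd, 24 hr, 30 deg C; growth by BacTiter-Glo luminescence. Growth restoration scores as activation.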
Numbers stand for hits; – = inactive; ? = inconclusive; · = not tested or not shown; [ ] = another dose, or the depositor's remark. In the library only some 2.1% were active in any assay of this set; here they are far more common. Calls come from the whole dose curve; as a rule, active = well fitted curve in the direction sought with a large enough effect; inconclusive = small, poorly fitted or top-dose-only effect, or another doubt; inactive = no such curve, though single readings can be large; an effect the other way counts as inactive or inconclusive.

SMILES	Abeta yeast res	TDP43 rescue	FUS suppressor	aSyn yeast inh
CSc1ccc(-c2nc3cnccn3c2Nc2ccc3c(c2)OCO3)cc1	–	25.1µM	–	–
CCCCN=Cc1sc2ccc(OCC)cc2c1O	–	16µM	–	–
C=CCNC(=S)N1CCN(c2ccccc2Cl)CC1	?	–	–	–
COC(=O)[C@@]12CCCN1[C@H](c1ccc(-c3ccc4c(c3)OCO4)c(OC)c1)[C@H]1C(=O)N(C)C(=O)[C@H]12	–	–	?	–
Cc1nc2ccccc2c(=O)n1NC(=O)c1ccc(C(C)(C)C)cc1	–	–	–	–
Cc1cccc(NC(=O)Cn2c(=O)n(Cc3ccccc3)c(=O)c3oc4ccccc4c32)c1C	–	–	–	·
Cc1cn2c(=O)cc(COC(=O)c3cccc(NC(=O)COc4ccccc4)c3)nc2s1	–	–	–	·
CN(C(=O)COc1cc(=O)n(C)c2ccccc12)c1ccc(Cl)cc1	–	–	–	–
COc1ccc(NC(=O)C2Cc3c(-c4ccccc4Oc4ccccc4)ccnc3O2)cc1 (centres undefined)	–	25µM	–	–
Cc1cccc(SCC(=O)Nc2ccc3c(c2)OCCO3)c1	–	11.2µM	–	–
Cc1nnc(NN2CCOCC2)[nH]c1=O	–	–	–	–
CC(C(=O)Nc1ccccc1)N1C(=O)c2ccccc2C1=O (centres undefined)	–	–	–	–
O=S(=O)(NCCc1csc(-c2cccnc2)n1)c1ccc(F)cc1	–	14.1µM	·	–
COc1ccc2nc(N3CCC(O)CC3)c(C#N)cc2c1	–	–	–	–
CCCOc1ccc(F)cc1-c1cc(C(=O)NCc2ccco2)[nH]n1	–	14µM	–	?
O=C(OCn1nnc2ccccc2c1=O)c1ccc(S(=O)(=O)N2CCOCC2)cc1	–	–	–	–
COc1ccc(S(=O)(=O)N2CCOCC2)cc1NC(=O)CSc1nnc2n1CCCCC2	–	–	–	–
O=C(CSc1nc2ccccc2n1-c1ccccc1)Nc1ncc(Cl)cc1Cl	–	22µM	–	–
COc1ccc(NC(=O)C2CCCN(S(=O)(=O)c3ccc(F)cc3)C2)cc1 (centres undefined)	–	–	–	·
Cc1cc(C)c2c(n1)sc1c(N3CCCCC3)ncnc12	–	–	–	–
C#CCSc1nncn1C(=O)/C=C/c1ccccc1	–	–	–	12.6µM
Cc1ccc(CSc2nnc(-c3ccccn3)n2Cc2cccs2)cc1	–	35µM	?	–
O=C1/C(=C\c2ccc([N+](=O)[O-])cc2)CCc2ccccc21	–	?	–	–
CSc1nnc(N2C(=O)C(O)=C(C(=O)c3ccco3)C2c2cccc(Cl)c2)s1 (centres undefined)	–	–	–	–
COc1ccc(C(=O)NCCc2nnc(SCC(=O)Nc3ccccc3F)n2C)cc1	–	–	–	–
SMILES	Abeta yeast res	TDP43 rescue	FUS suppressor	aSyn yeast inh
Cc1ccc(C2CC(c3cccs3)=NN2C(=O)CSC2=NCCS2)cc1 (centres undefined)	–	?	–	–
Cc1nn(-c2ccccc2)c2sc(-c3n[nH]c(=S)o3)cc12	–	?	7.1µM	–
COc1ccc(OC)c(NC(=O)c2ccc(OC3CSC3)cc2)c1	?	12.6µM	–	–
O=C(Nc1ccccc1Cl)c1ccc(-c2ccccn2)s1	–	11µM	–	–
COc1ccc(-n2c(SCC(=O)N3CCCCC3)nc(O)cc2=O)cc1	–	–	31.6µM	–
Cc1ccc(Nc2ncc(C(=O)N3CCN(c4cccc(Cl)c4)CC3)c3ccccc23)cc1Cl	–	16µM	?	·
CCn1cc(C(=O)OCC(=O)c2cc(C)n(-c3ccccc3)c2C)c(=O)c2ccc(C)nc21	–	–	–	–
CC1(C)Cc2cccc(C(=O)Nc3ccc(F)cc3F)c2O1	–	20µM	–	–
Cc1ccc(CSc2nnc(-c3cccs3)n2C)cc1	–	?	–	–
COc1ccc(/C=C2\CCc3ccccc3C2=O)cc1O	–	14µM	–	–
Cc1ccc(NC(=O)COC(=O)c2cc(Cl)ccc2[N+](=O)[O-])c(C)c1	–	–	·	–
O=C(Cc1ccc(NC(=O)C2CCN(C(=O)C3CC3)CC2)cc1)Nc1ccc(C(=O)N2CCOCC2)cc1	–	–	–	–
O=C(CN1N=C(C(F)(F)F)CC1(O)c1ccc([N+](=O)[O-])cc1)c1ccccc1 (centres undefined)	–	16µM	–	–
Brc1ccc(-c2nc3ccc(Br)cn3c2Cc2ccccc2)cc1	–	–	–	–
CC(=O)NCc1ccc(S(=O)(=O)N2CCCN(C)CC2)cc1	–	–	–	–
O=C(Nc1cccc(OC(F)(F)F)c1)C1Cc2c(-c3ccc(Cl)cc3)ccnc2O1 (centres undefined)	–	–	–	?
COc1ccc2c(c1)c(C(C)=O)c(C)n2CCc1ccc(OC)c(OC)c1	–	20µM	–	–
CCOC(=O)CNS(=O)(=O)c1ccc(S(=O)(=O)NC2CC2)cc1	–	–	–	–
CCNc1nc(NCC)nc(OCCOC(=O)c2ccccc2)n1	–	?	–	–
COc1cc(N(C)C)c(OC)cc1/C=C1\Cc2ccccc2C1=O	·	·	·	–
Cc1cc2nc(C(C)(C)C)c(Cc3ccsc3)n2c(C)c1Br	?	12.6µM	–	–
NNC(=S)Nc1ccc(OC(F)(F)F)cc1	11.2µM	–	–	–
O=C(Nc1ccc(Cl)c(C(F)(F)F)c1)C(=O)N1CCCCC1	–	18µM	·	–
COC(=O)c1sc(Nc2ccccc2)nc1C	–	13µM	–	–
COc1ccc(-n2c(SCC(=O)N/N=C(/C)c3cccc(O)c3)nc3ccccc3c2=O)cc1	·	·	–	·
SMILES	Abeta yeast res	TDP43 rescue	FUS suppressor	aSyn yeast inh
Cc1ccc(Cl)cc1-n1ncc2c(NC3CCCCCC3)ncnc21	–	14.1µM	–	·
O=C(C1CCCCC1)N1CCN=C1SCc1cccnc1	–	?	–	–
Cc1cc(C)cc(NC(=O)COC(=O)CCC2CCCC2)c1	–	13µM	–	–
CC(SCc1ccccc1)C(=O)Nc1ccccc1-c1ccccc1 (centres undefined)	–	–	18µM	–
O=C(NCCc1ccccc1)c1ccc(CS(=O)(=O)c2ccc(Cl)cc2)o1	–	–	–	–
O=[N+]([O-])c1cccc(S(=O)(=O)NC2CC3CCC2C3)c1 (centres undefined)	–	–	–	–
CCn1c(/C=C\c2ccccc2C)nc2ccccc2c1=O	–	22.4µM	–	–
O=C(NCc1ccc(Cl)cc1)c1ccc(Cl)cc1[N+](=O)[O-]	–	–	–	–
COc1ccc(C(=O)c2sc(Nc3ccccc3)nc2C)cc1	–	25µM	–	–
COc1cccc(-c2nc(NCc3cccnc3)c3ccccc3n2)c1O	–	–	–	–

Bioassay records as filed in PubChem.
